Drawing on PubChem BioAssay AID720575 (National Center for Advancing Translational Sciences (NCATS), 2013), this text covers Potency for two compounds.

Some of the results follow. Where a call stands in place of a potency, no number is given. Results filed as inconclusive are left out. Active and inactive are the calls of the source. Calls come from the whole dose curve; as a rule, active = well fitted inhibition curve with a large enough effect; inconclusive = small, poorly fitted or top-dose-only effect; inactive = no such curve, though single readings can be large or run the other way.

The test in a line: qHTS Assay for Inhibitors of Hepatitis C Virus (HCV): Confirmation Assay for Cherry-picked Compounds. To be noted: Potency: inhibition. The text has this: Hepatitis C virus (HCV) infects about 200 million people in the world. Many infected people progress to chronic liver disease including cirrhosis with a risk of developing liver cancer. To date, there is no effective vaccine for hepatitis C. Current therapy based on interferon is only effective in about half of the patients and is associated with significant adverse effects. The fraction of people with HCV who can complete a successful treatment is estimated to be no more than 10 percent. Recent development of direct-acting antivirals against HCV, such as protease and polymerase inhibitors, is promising but still requires combination with peginterferon and ribavirin for maximal efficacy. In addition, these agents are associated with high rate of resistance and many have significant side effects. Due to the lack of a culture system for infectious HCV, the search for new HCV drugs has been greatly hampered. […] High-throughput screening (HTS) with an infectious HCV system would cover the complete spectrum of potentially druggable targets in all stages of HCV lifecycle, and would have more biological relevance than other cell-based assays. […]
Cells were plated in a 1536-wel tissue culture grade plates at a final concentration of 1,000 cells/well (3 uL volume). […] The luciferase activity was read for 15 sec using the PerkinElmenr ViewLux plate reader.
Note: nearly all actives have a fitted effect of over 80% in size.

Regarding `CC[N+]1(C)CCCC(OC(=O)C(O)(c2ccccc2)c2ccccc2)C1` (configuration not stated), the Potency result was “inactive”.

For `CC1=CC(=Cc2sc3ccccc3[n+]2C)C=C(C)O1`, the Potency was 4.99 µM (active).
